# Laboratory results reported in PubChem BioAssay (EPA / NIEHS).
# Activity calls are given as the source filed them. Rule for the calls: active = hit-call score of the fitted dose curve at least 0.9, where 1 is the maximum; inactive = score below 0.9.
# Assays:
# [1] = CEETOX_H295R_TESTO: CeeTox H295R High-throughput Steroidogenesis Assay for Testosterone (TESTO) (AID 2283457); conditions: actives raise or lower the signal;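 for AC50: cells exposed to chemicals for 48 h before medium collection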
# Summary of the method: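 Readout: testosterone quantified by HPLC-MS/MS (C18, ESI positive) after MTBE liquid-liquid extraction of culture medium. Cells were H295R, 48 h chemical exposure per OECD 456 with modifications. Gain or loss of signal fitted relative to DMSO.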
# [2] = read-out: Cytochrome P450 (CYP1A1), CYP1A1 (gene 1543); test: LTEA_HepaRG_CYP1A1: Life Technologies and Expression Analysis (LTEA) Assay for Cytochrome P450 (CYP1A1) using HepaRG (AID 2283454); conditions: mRNA level, 48 h; actives raise or lower the signal
# Summary of the method: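 qRT-PCR read-out: CYP1A1 transcript normalized to three housekeeping genes, fitted bidirectionally against 0.5% DMSO vehicle baseline. Human HepaRG cells, 48 h chemical exposure, 8-point half-log series topping at 100 uM.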
# [3] = read-out: CFLAR gene, CFLAR (gene 8837); test: LTEA_HepaRG_CFLAR: Life Technologies and Expression Analysis (LTEA) Assay for CFLAR gene using HepaRG (AID 2283455); conditions: mRNA level, 48 h; actives raise or lower the signal
# Summary of the method: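 Differentiated HepaRG cells in serum-free induction medium were exposed 48 h in duplicate to eight half-log concentrations up to 100 uM in 0.5% DMSO; mRNA measured by TaqMan qRT-PCR, normalized to ACTB, GAPDH, POLR2A; bidirectional fitting versus DMSO.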
# [4] = read-out: Forkhead box O1 (FOXO1), FOXO1 (gene 2308); test: LTEA_HepaRG_FOXO1: Life Technologies and Expression Analysis (LTEA) Assay for Forkhead box O1 (FOXO1) using HepaRG (AID 2283456); conditions: mRNA level, 48 h; actives raise or lower the signal
# Summary of the method: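 Differentiated HepaRG cells, in serum-free induction medium with 0.5% DMSO, exposed 48 h in duplicate to 8-point half-log series from 100 uM. FOXO1 mRNA measured by TaqMan qRT-PCR, normalized to ACTB, GAPDH, POLR2A; bidirectional fit versus DMSO.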
# [5] = read-out: growth arrest and DNA damage 45 (GADD45A), GADD45A (gene 1647); test: LTEA_HepaRG_GADD45A: Life Technologies and Expression Analysis (LTEA) Assay for growth arrest and DNA damage 45 (GADD45A) using HepaRG (AID 2283458); conditions: mRNA level, 48 h; actives raise or lower the signal
# Summary of the method: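 Human HepaRG liver cells are treated in duplicate for 48 h with chemicals in 0.5% DMSO, highest concentration 100 uM. Expression is read by qRT-PCR and analyzed in both directions against vehicle.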
# [6] = read-out: Forkhead box O3 (FOXO3), FOXO3 (gene 2309); test: LTEA_HepaRG_FOXO3: Life Technologies and Expression Analysis (LTEA) Assay for Forkhead box O3 (FOXO3) using HepaRG (AID 2283459); conditions: mRNA level, 48 h; actives raise or lower the signal
# Summary of the method: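 Differentiated human HepaRG cells, 48 h post-plating, exposed in duplicate for 48 h in serum-free induction medium; 8-point half-log series from 100 uM in 0.5% DMSO. FOXO3 mRNA by TaqMan qRT-PCR, normalized to ACTB/GAPDH/POLR2A; bidirectional fit versus DMSO.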
# [7] = read-out: ABC Transporter (ABCB1), ABCB1 (gene 5243); test: LTEA_HepaRG_ABCB1: Life Technologies and Expression Analysis (LTEA) Assay for ABC Transporter (ABCB1) using HepaRG (AID 2283460); conditions: mRNA level, 48 h; actives raise or lower the signal
# Summary of the method: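 HepaRG cells exposed in duplicate for 48 h in serum-free induction medium to eight half-log concentrations up to 100 uM in 0.5% DMSO. ABCB1 mRNA quantified by qRT-PCR, normalised to ACTB, GAPDH and POLR2A; fitted bidirectionally versus DMSO.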
# [8] = read-out: growth arrest and DNA damage 45 (GADD45B), GADD45B (gene 4616); test: LTEA_HepaRG_GADD45B: Life Technologies and Expression Analysis (LTEA) Assay for growth arrest and DNA damage 45 (GADD45B) using HepaRG (AID 2283461); conditions: mRNA level, 48 h; actives raise or lower the signal
# Summary of the method: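 qRT-PCR read-out (Fluidigm TaqMan, housekeeping-normalized) of mRNA change in human HepaRG cells after 48 h chemical exposure; 8-point curve, top 100 uM, half-log steps, 0.5% DMSO vehicle; gain or loss fitted relative to DMSO baseline.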
# [9] = read-out: ABC Transporter (ABCB11), ABCB11 (gene 8647); test: LTEA_HepaRG_ABCB11: Life Technologies and Expression Analysis (LTEA) Assay for ABC Transporter (ABCB11) using HepaRG (AID 2283463); conditions: mRNA level, 48 h; actives raise or lower the signal
# Summary of the method: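 Differentiated human HepaRG cells in serum-free induction medium, dosed in duplicate for 48 h. Eight-point half-log series from 100 uM in 0.5% DMSO; ABCB11 mRNA by qRT-PCR, normalized to ACTB, GAPDH, POLR2A, fitted bidirectionally versus DMSO.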
# [10] = read-out: ABC Transporter (ABCC2), ABCC2 (gene 1244); test: LTEA_HepaRG_ABCC2: Life Technologies and Expression Analysis (LTEA) Assay for ABC Transporter (ABCC2) using HepaRG (AID 2283464); conditions: mRNA level, 48 h; actives raise or lower the signal
# Summary of the method: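 qRT-PCR (TaqMan, Fluidigm array) read-out of ABCC2 mRNA, normalized to three housekeeping genes. Differentiated HepaRG cells were treated 48 h in serum-free induction medium with 8-point half-log series from 100 uM in 0.5% DMSO; curves fitted bidirectionally relative to DMSO.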
# [11] = read-out: Broad substrate specificity ATP-binding cassette transporter ABCG2 (Homo sapiens) (UniProt Q9UNQ0); test: LTEA_HepaRG_ABCG2: Life Technologies and Expression Analysis (LTEA) Assay for ABC Transporter (ABCG2) using HepaRG (AID 2283465); conditions: mRNA level, 48 h; actives raise or lower the signal
# Summary of the method: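 Differentiated HepaRG cells were exposed for 48 h in serum-free induction medium to 8 half-log concentrations, top 100 uM, in 0.5% DMSO. ABCG2 mRNA was measured by qRT-PCR, normalized to ACTB, GAPDH and POLR2A, with bidirectional fitting versus DMSO.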
# [12] = read-out: Peroxisomal acyl-coenzyme A oxidase 1 (ACOX1) gene, ACOX1 (gene 51); test: LTEA_HepaRG_ACOX1: Life Technologies and Expression Analysis (LTEA) Assay for Peroxisomal acyl-coenzyme A oxidase 1 (ACOX1) gene using HepaRG (AID 2283467); conditions: mRNA level, 48 h; actives raise or lower the signal
# Summary of the method: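 HepaRG cells, plated 48 h then switched to serum-free induction medium, were exposed in duplicate for 48 h to 8-point half-log concentrations up to 100 uM in 0.5% DMSO. ACOX1 mRNA was measured by qRT-PCR, normalized to ACTB/GAPDH/POLR2A, and fitted bidirectionally versus DMSO.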
# [13] = read-out: Alkaline Phosphatase, Placental (ALPP) gene, ALPP (gene 250); test: LTEA_HepaRG_ALPP: Life Technologies and Expression Analysis (LTEA) Assay for Alkaline Phosphatase, Placental (ALPP) gene using HepaRG (AID 2283468); conditions: mRNA level, 48 h; actives raise or lower the signal
# Summary of the method: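 qRT-PCR readout of ALPP mRNA (Fluidigm TaqMan), normalized to ACTB/GAPDH/POLR2A, after 48 h chemical exposure of HepaRG cells; 8-point half-log series, top 100 uM, 0.5% DMSO vehicle. Bidirectional curve fit versus DMSO baseline.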
# [14] = read-out: Bcl-2 (BAD) gene, BAD (gene 572); test: LTEA_HepaRG_BAD: Life Technologies and Expression Analysis (LTEA) Assay for Bcl-2 (BAD) gene using HepaRG (AID 2283469); conditions: mRNA level, 48 h; actives raise or lower the signal
# Summary of the method: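 Differentiated HepaRG cells were exposed in duplicate in 0.5% DMSO for 48 h to eight-point half-log concentrations up to 100 uM. BAD mRNA was measured by Fluidigm TaqMan qRT-PCR, normalized to ACTB, GAPDH and POLR2A, and fitted bidirectionally against DMSO.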
# [15] = read-out: Bcl-2 (BAX) gene, BAX (gene 581); test: LTEA_HepaRG_BAX: Life Technologies and Expression Analysis (LTEA) Assay for Bcl-2 (BAX) gene using HepaRG (AID 2283470); conditions: mRNA level, 48 h; actives raise or lower the signal
# Summary of the method: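 Concentration-response endpoint fitted in both directions relative to 0.5% DMSO vehicle. Human HepaRG cultures receive test chemicals for 48 h at up to 100 uM; BAX mRNA is quantified by qRT-PCR against housekeeping genes.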
# [16] = read-out: adenosine kinase (ADK) gene, ADK (gene 132); test: LTEA_HepaRG_ADK: Life Technologies and Expression Analysis (LTEA) Assay for adenosine kinase (ADK) gene using HepaRG (AID 2283471); conditions: mRNA level, 48 h; actives raise or lower the signal
# Summary of the method: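 ADK expression quantified by qRT-PCR, normalised to three housekeeping genes, after 48 h exposure of HepaRG cells to eight concentrations (top 100 uM, half-log steps, duplicate, 0.5% DMSO). Up- or down-regulation fitted relative to vehicle.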
# [17] = read-out: Alpha-fetoprotein (AFP) gene, AFP (gene 174); test: LTEA_HepaRG_AFP: Life Technologies and Expression Analysis (LTEA) Assay for Alpha-fetoprotein (AFP) gene using HepaRG (AID 2283472); conditions: mRNA level, 48 h; actives raise or lower the signal
# Summary of the method: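 After a 48 h plating period, cells are moved to serum-free induction medium and dosed in duplicate (100 uM maximum, half-log dilutions, 0.5% DMSO) for another 48 h. Total RNA goes to TaqMan qRT-PCR; AFP signal is housekeeping-normalized.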
# BCL2L11 (gene 10018) = test: LTEA_HepaRG_BCL2L11: Life Technologies and Expression Analysis (LTEA) Assay for Bcl-2 (BCL2L11) gene using HepaRG (AID 2283473); conditions: mRNA level, 48 h; actives raise or lower the signal
# Summary of the method: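 HepaRG, 48 h exposure, 8-pt half-log series from 100 uM in 0.5% DMSO, duplicates; qRT-PCR (Fluidigm TaqMan) for BCL2L11, housekeeping-normalized; bidirectional curve fit relative to DMSO baseline.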
# [18] = read-out: Apolipoprotein A-V (APOA5) gene, APOA5 (gene 116519); test: LTEA_HepaRG_APOA5: Life Technologies and Expression Analysis (LTEA) Assay for Apolipoprotein A-V (APOA5) gene using HepaRG (AID 2283474); conditions: mRNA level, 48 h; actives raise or lower the signal
# Summary of the method: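 HepaRG, 48 h chemical exposure in serum-free induction medium, 8-pt half-log series (top 100 uM), 0.5% DMSO vehicle, duplicates. Readout: APOA5 mRNA by qRT-PCR, housekeeping-normalized; bidirectional fit vs DMSO baseline.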
# [19] = read-out: ATP-citrate lyase (ACLY), ACLY (gene 47); test: LTEA_HepaRG_ACLY: Life Technologies and Expression Analysis (LTEA) Assay for ATP-citrate lyase (ACLY) using HepaRG (AID 2283466); conditions: mRNA level, 48 h; actives raise or lower the signal
# Summary of the method: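 Differentiated HepaRG cells exposed 48 h in serum-free induction medium to eight half-log concentrations up to 100 uM in 0.5% DMSO, duplicates. Transcript measured by Fluidigm TaqMan qRT-PCR, normalized to ACTB, GAPDH, POLR2A; bidirectional fit versus DMSO.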
# Broad substrate specificity ATP-binding cassette transporter ABCG2 (Homo sapiens), sequence (Q9UNQ0 whole entry, looked up): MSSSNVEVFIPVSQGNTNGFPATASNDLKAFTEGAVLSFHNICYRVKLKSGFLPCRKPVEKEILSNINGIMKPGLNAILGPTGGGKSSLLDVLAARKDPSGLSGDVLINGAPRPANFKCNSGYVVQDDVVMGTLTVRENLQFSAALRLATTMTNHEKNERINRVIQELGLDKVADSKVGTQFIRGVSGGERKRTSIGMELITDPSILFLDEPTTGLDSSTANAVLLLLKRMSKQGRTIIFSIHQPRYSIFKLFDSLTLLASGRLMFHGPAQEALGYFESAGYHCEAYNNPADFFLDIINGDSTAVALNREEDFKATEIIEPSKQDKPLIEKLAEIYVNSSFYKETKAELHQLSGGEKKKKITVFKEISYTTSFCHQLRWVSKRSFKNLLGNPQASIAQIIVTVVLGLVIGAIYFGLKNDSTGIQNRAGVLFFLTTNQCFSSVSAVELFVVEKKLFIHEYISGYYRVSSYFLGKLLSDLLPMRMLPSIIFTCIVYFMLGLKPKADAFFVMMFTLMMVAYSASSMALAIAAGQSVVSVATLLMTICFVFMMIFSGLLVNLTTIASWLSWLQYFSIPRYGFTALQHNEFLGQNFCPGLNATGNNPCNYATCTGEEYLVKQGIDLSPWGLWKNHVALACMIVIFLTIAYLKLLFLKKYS
compound,measurement,setting,value
CC(C)(c1ccc(Oc2ccc(N)cc2)cc1)c1ccc(Oc2ccc(N)cc2)cc1,AC50,[1],0.334 µM (active)
COc1cc([N+](=O)[O-])ccc1N,outcome,[1],inactive
CCC(C)c1ccccc1O (centres undefined),AC50,[2],50 µM (active)
same,outcome,[3],inactive
same,outcome,[4],inactive
same,outcome,[5],inactive
same,outcome,[6],inactive
same,outcome,[7],inactive
same,outcome,[8],inactive
same,outcome,[9],inactive
same,outcome,[10],inactive
same,outcome,[11],inactive
same,outcome,[12],inactive
same,outcome,[13],inactive
same,outcome,[14],inactive
same,outcome,[15],inactive
same,outcome,[16],inactive
same,outcome,[17],inactive
same,outcome,BCL2L11 (gene 10018),inactive
same,outcome,[18],inactive
Cc1[nH]nc2c1N=C(c1ccccc1Cl)c1cc([N+](=O)[O-])ccc1N2,AC50,[2],81.8 µM (active)
same,AC50,[3],12.9 µM (active)
same,AC50,[4],5.4 µM (active)
same,AC50,[5],88.8 µM (active)
same,AC50,[6],12.6 µM (active)
same,AC50,[7],0.742 µM (active)
same,AC50,[8],4.57 µM (active)
same,AC50,[9],8.72 µM (active)
same,AC50,[10],31.9 µM (active)
same,outcome,[11],inactive
same,outcome,[19],inactive
same,AC50,[12],20.1 µM (active)
same,AC50,[13],1.59 µM (active)
same,outcome,[14],inactive
same,AC50,[15],3.85 µM (active)
same,outcome,[16],inactive
same,AC50,[17],4.36 µM (active)
same,AC50,BCL2L11 (gene 10018),2.82 µM (active)
same,AC50,[18],9.84 µM (active)
